Laboratory results taken from PubChem BioAssay (Tox21).
Results filed as inconclusive are left out. Active and inactive are the calls of the source. Unless noted, calls come from the whole dose curve; as a rule, active = well fitted curve in the direction sought with a large enough effect in the repeat runs; inconclusive = weak or mixed curves; inactive = no such curve, though single readings can be large; an effect the other way counts as inactive or inconclusive.

What was measured:
[1] = qHTS assay to identify small molecule antagonists of the estrogen related receptor (ERR) signaling pathway from Tox21 library - cell viability counter screen (AID 1224834); note: % is set by controls: 0 for no effect and ±100 for the full control effect; nearly all actives have a fitted effect of over 30% in size
Outline: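 Cytotoxicity of test substances is gauged in the same ERR cells used for the antagonist screen, after 17.5 h of compound treatment at 37 C, by CellTiter-Fluor fluorescence measured after 30 min.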

[2] = qHTS assay to identify small molecule agonists of the constitutive androstane receptor (CAR) signaling pathway - cell viability counter screen (AID 1224836); note: % is set by controls: 0 for no effect and ±100 for the full control effect; nearly all actives have a fitted effect of over 45% in size
Outline: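 Fluorescence from CellTiter-Fluor indicates live cells after 23 h exposure. The human hepatoma line expresses hCAR and a CYP2B6-2.2kb reporter. Incubation medium contains 0.75 uM PK11195 (final).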

[3] = qHTS assay to identify small molecule antagonists of the constitutive androstane receptor (CAR) signaling pathway - cell viability counter screen (AID 1224837); note: % is set by controls: 0 for no effect and ±100 for the full control effect; nearly all actives have a fitted effect of over 45% in size
Outline: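 Multiplexed cytotoxicity read-out for the CAR antagonist screen: double-stable HepG2-CYP2B6-hCAR cells co-treated with 50 nM CITCO (final) and compound over 15 concentrations, incubated 23 hr, then assessed by CellTiter-Fluor fluorescence.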

[4] = qHTS assay to identify small molecule antagonists of the estrogen related receptor signaling pathway with the pleiotropic PPARgamma coactivator (PGC) from Tox21 10K library (AID 1224841; call rule not given here; note: % is set by controls: 0 for no effect and ±100 for the full control effect; actives are mostly falling curves and most rising ones were filed inactive; nearly all actives have a fitted effect of over 50% in size)
Outline: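 Antagonism in this quantitative HTS is taken from loss of luciferase signal in PGC/ERR cells. Cells (2,000/well) are treated with compounds in DMSO after a 6 h settling period and read by One-Glo luminescence after 18 h.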

[5] = qHTS assay to identify small molecule agonists of the estrogen related receptor signaling pathway with the pleiotropic PPARgamma coactivator (PGC) from Tox21 10K library (AID 1224842); note: % is set by controls: 0 for no effect and ±100 for the full control effect; nearly all actives have a fitted effect of over 15% in size
Outline: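 PGC/ERR reporter cell line, 2,000 cells per well, incubated 6 h at 37 C before 23 nL compound in DMSO was added. After 18 h at 37 C, One-Glo luminescence read following 30 min at room temperature.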

[6] = molecular target: Thyrotropin receptor (Homo sapiens) (UniProt P16473); assay: qHTS assay to identify small molecule agonists of the thyroid stimulating hormone receptor (TSHR) signaling pathway (AID 1224843; calls by dose curve; note: % is set by controls: 0 for no effect and ±100 for the full control effect; nearly all actives have a fitted effect of over 45% in size)
Outline: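 Steps: seed 800 TSHR-HEK293 cells per well; add test compound and hold 30 min at ambient temperature; dispense cAMP-d2 then anti-cAMP cryptate; incubate 1 h at ambient; measure fluorescence intensity.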

[7] = qHTS assay to identify small molecule agonists of H2AX (AID 1224845; active = well fitted activation curve with a large enough effect in the signal ratio in the repeat runs, not every such curve was filed as active; the % refers to the signal ratio; note: % is set by controls: 0 for no effect and ±100 for the full control effect)
Outline: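 Wild-type CHO-K1 cells, plated overnight, exposed 3hr at 37C to 15 concentrations (0.76% DMSO final). Lysed, then HTRF anti-pH2AX (S139) cryptate and anti-H2AX-d2 antibodies, 24 hr room temperature; 665/620 nm emission read.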

[8] = qHTS assay to identify small molecule agonists of H2AX - cell viability counter screen (AID 1224847; calls by dose curve; note: top concentration of the series differs between compounds; % is set by controls: 0 for no effect and ±100 for the full control effect; nearly all actives have a fitted effect of over 30% in size)
Outline: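 Viability of CHO-K1 (wild type) cells after 3 hr compound exposure was measured by CellTiter-Glo luminescence.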

[9] = qHTS assay to identify small molecule antagonists of the estrogen related receptor (ERR) signaling pathway from Tox21 library (AID 1224848); note: % is set by controls: 0 for no effect and ±100 for the full control effect; nearly all actives have a fitted effect of over 50% in size
Outline: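 Luminescent reporter read-out (ONE-Glo) from NTP's ERR cell line after 18 h treatment at 37 C with DMSO-dissolved Tox21 compounds; cells pre-plated 6 h beforehand at 2,000 per well.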

[10] = qHTS assay to identify small molecule agonists of the estrogen related receptor (ERR) signaling pathway from Tox21 library (AID 1224849; calls by dose curve; note: % is set by controls: 0 for no effect and ±100 for the full control effect; nearly all actives have a fitted effect of over 15% in size); conditions: ERR reporter cell line, ONE-Glo luciferase, 18 h; at 92.4 µM (top of the series) unless noted
Outline: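 Agonist signal is luciferase luminescence from an ERR reporter cell line treated 18 h at 37 C with DMSO-dissolved compounds, read 30 min after ONE-Glo addition at room temperature.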

[11] = qHTS RealTime-Glo MT Cell Viability Assay in HepG2 cells - 24 hour (AID 1224867); note: % is set by controls: 0 for no effect and ±100 for the full control effect; nearly all actives have a fitted effect of over 50% in size
Outline: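 Luminescence read-out: viable HepG2 cells reduce a prosubstrate to a NanoLuc substrate, giving a signal proportional to live cell number. Reads taken at 0, 8, 16, 24, 32 and 40 h of compound exposure at 37 C.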

[12] = qHTS RealTime-Glo MT Cell Viability Assay in HEK293 cells - 32 hour (AID 1224868); note: top concentration of the series differs between compounds; % is set by controls: 0 for no effect and ±100 for the full control effect; nearly all actives have a fitted effect of over 50% in size
Outline: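 Nonlytic real-time viability readout: viable cells convert prosubstrate to NanoLuc substrate, giving luminescence proportional to live cell number. HEK293, 600 cells/well, compound added after 5 h, continuous culture at 37 C.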

[13] = A CellTox Green Cytotoxicity Assay to monitor cytotoxicity in HEK293 cells - 0 hour (AID 1224869)
Outline: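 Cytotoxicity was tracked continuously in HEK293 cells by a DNA-binding dye excluded from viable cells. Compounds were transferred in DMSO 5 h after seeding; fluorescence was recorded at intervals up to 40 h.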

[14] = qHTS RealTime-Glo MT Cell Viability Assay in HepG2 cells - 40 hour (AID 1224870)
Outline: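 HepG2 cells (600/well) mixed with RealTime-Glo MT reagent, settled 5 h at 37 C/5% CO2 before compound addition. Nonlytic NanoLuc luminescence from viable-cell prosubstrate reduction read repeatedly during 40 h treatment at 37 C.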

[15] = qHTS assay to identify small molecule agonists of the hypoxia (HIF-1) signaling pathway - cell viability counter screen (AID 1224844; calls by dose curve; note: nearly all actives have a fitted effect of over 50% in size; note: potency is the fitted concentration of half-maximal effect; for activity change, negative = cytotoxicity: % is set by controls: 0 for no effect and ±100 for the full control effect)
Outline: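 Tox21 10K compounds were added to HRE-bla ME-180 cells (0.5% dialyzed FBS) and incubated 17 hrs at 37C; ATP-based CellTiter-Glo luminescence then reported cell viability in the same wells.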

[16] = qHTS assay to identify small molecule agonists of the hypoxia (HIF-1) signaling pathway (AID 1224846; active = well fitted activation curve with a large enough effect in the signal ratio in the repeat runs, not every such curve was filed as active; the % refers to the signal ratio; note: % is set by controls: 0 for no effect and ±100 for the full control effect)
Outline: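 Steps: seed ME-180 HRE-bla cells (2,000/well, 0.5% dialyzed FBS); incubate 5 hrs at 37C; pin-transfer compounds or DMSO; incubate 17 hrs; add LiveBLAzer B/G substrate CCF4-AM; measure reporter activation by FRET.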

[17] = molecular target: Nuclear receptor subfamily 1 group I member 3 (Homo sapiens) (UniProt Q14994); assay: qHTS assay to identify small molecule antagonists of the constitutive androstane receptor (CAR) signaling pathway (AID 1224838); note: % is set by controls: 0 for no effect and ±100 for the full control effect; nearly all actives have a fitted effect of over 40% in size
Outline: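 Compounds were titrated across 15 concentrations onto HepG2 cells double-stably expressing hCAR and a CYP2B6-2.2kb reporter, together with 50 nM CITCO (final). After 24 h at 37 C, luciferase activity was measured by luminescence.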

[18] = molecular target: Nuclear receptor subfamily 1 group I member 3 (Homo sapiens) (UniProt Q14994); assay: qHTS assay to identify small molecule agonists of the constitutive androstane receptor (CAR) signaling pathway (AID 1224839); note: nearly all actives have a fitted effect of over 15% in size; note: potency is the fitted concentration of half-maximal effect;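 for activation: HepG2 cells stably carrying human CAR and a CYP2B6 luciferase reporter; % is set by controls: 0 for no effect and ±100 for the full control effect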
Outline: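 Stable hCAR/CYP2B6-2.2kb HepG2 line in DMEM with 10% FBS; compounds (15 concentrations) and 0.75 uM PK11195 final, 24 h at 37 C/5% CO2, then ONE-Glo luminescence after 30 min.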

[19] = qHTS assay to identify small molecule antagonists of the estrogen related receptor signaling pathway with the pleiotropic PPARgamma coactivator (PGC) from Tox21 10K library - cell viability counter screen (AID 1224840; active = well fitted cell-killing curve with a large enough effect in the repeat runs, not every such curve was filed as active; note: % is set by controls: 0 for no effect and ±100 for the full control effect; nearly all actives have a fitted effect of over 40% in size)
Outline: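 Step one, plate 2,000 PGC/ERR cells per well; step two, incubate 6 h at 37 C/5% CO2; step three, pin-transfer compounds; step four, incubate 17.5 h; step five, add CellTiter-Fluor and read fluorescence after 30 min.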

[20] = molecular target: Luciferin 4-monooxygenase (Photinus pyralis) (UniProt P08659); assay: qHTS assay to identify small molecule inhibitors of firefly luciferase (AID 1224835); note: potency is the fitted concentration of half-maximal effect; nearly all actives have a fitted effect of over 25% in size
Outline: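 Biochemical qHTS: compounds run as interplate titrations against purified firefly enzyme, with D-luciferin and ATP each at its KM concentration. Light output recorded by CCD imaging.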

Sequence of Thyrotropin receptor (Homo sapiens) (P16473 whole entry, looked up): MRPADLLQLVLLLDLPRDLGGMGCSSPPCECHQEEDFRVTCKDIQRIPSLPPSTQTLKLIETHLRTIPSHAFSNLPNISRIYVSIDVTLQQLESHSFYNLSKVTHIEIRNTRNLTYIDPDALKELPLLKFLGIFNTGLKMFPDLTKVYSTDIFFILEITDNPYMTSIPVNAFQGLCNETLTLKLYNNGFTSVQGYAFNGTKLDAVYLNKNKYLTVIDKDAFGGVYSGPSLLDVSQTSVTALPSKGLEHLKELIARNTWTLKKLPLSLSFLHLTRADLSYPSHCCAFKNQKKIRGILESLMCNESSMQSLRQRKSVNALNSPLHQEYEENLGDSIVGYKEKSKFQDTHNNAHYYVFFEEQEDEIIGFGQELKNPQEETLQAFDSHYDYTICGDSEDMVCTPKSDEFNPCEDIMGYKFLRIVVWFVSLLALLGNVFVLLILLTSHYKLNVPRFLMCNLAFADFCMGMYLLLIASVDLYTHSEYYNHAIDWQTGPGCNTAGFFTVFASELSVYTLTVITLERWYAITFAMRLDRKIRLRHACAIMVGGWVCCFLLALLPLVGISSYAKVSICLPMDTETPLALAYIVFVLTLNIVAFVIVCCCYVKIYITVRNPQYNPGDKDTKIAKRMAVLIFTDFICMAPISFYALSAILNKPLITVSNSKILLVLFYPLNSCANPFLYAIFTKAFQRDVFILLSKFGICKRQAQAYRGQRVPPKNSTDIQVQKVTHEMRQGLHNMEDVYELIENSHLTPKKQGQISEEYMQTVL
Sequence of Nuclear receptor subfamily 1 group I member 3 (Homo sapiens) (Q14994 whole entry, looked up): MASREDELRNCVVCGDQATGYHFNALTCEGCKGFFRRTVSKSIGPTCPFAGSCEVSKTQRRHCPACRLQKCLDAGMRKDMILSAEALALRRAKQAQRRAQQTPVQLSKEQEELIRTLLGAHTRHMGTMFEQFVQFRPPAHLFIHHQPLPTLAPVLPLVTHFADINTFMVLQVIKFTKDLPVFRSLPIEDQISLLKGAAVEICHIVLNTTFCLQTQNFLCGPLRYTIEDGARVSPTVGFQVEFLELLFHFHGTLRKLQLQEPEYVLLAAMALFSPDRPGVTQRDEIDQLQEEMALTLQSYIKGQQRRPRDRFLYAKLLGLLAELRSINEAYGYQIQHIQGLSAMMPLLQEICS
Sequence of Luciferin 4-monooxygenase (Photinus pyralis) (P08659 whole entry, looked up): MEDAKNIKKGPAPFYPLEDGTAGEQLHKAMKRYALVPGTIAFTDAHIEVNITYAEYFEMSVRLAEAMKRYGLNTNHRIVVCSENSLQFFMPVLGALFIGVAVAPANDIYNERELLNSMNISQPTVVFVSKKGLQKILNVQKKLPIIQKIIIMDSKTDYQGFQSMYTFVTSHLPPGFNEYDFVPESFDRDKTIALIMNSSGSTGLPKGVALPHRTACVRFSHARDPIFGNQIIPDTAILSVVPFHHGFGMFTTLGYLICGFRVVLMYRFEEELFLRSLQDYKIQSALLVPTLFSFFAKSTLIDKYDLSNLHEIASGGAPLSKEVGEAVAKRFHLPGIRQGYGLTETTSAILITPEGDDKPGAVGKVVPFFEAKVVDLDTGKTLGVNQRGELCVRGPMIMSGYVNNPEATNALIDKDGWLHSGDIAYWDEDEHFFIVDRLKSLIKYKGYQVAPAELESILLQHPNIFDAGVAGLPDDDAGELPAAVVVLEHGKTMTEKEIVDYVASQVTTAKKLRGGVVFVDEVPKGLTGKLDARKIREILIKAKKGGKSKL

CCOC(=O)[C@H](CCc1ccccc1)N[C@@H](C)C(=O)N1CCC[C@H]1C(=O)O
inactive: Potency [1] | outcome [2] | outcome [3] | Potency [4] | Potency [5] | outcome [6] | outcome [7] | Potency [8] | Potency [9] | activity change, positive = activation [10] 3.79% [at 42.5 µM] | outcome [11] | Potency [12] | Potency [13] | Potency [14]

CC/C=C\CCCCO
inactive: Potency [1] | outcome [2] | Potency [15] | outcome [7] | outcome [16] | Potency [8] | outcome [11] | Potency [12] | Potency [13] | Potency [14]

CC(C)(C)N(CCO)CCO
inactive: Potency [1] | outcome [2] | Potency [17] | Potency [18] | outcome [6] | Potency [15] | outcome [7] | outcome [16] | outcome [11] | Potency [12] | Potency [13] | Potency [14]

C1=C\CC/C=C\CC/C=C\CC/1
inactive: Potency [1] | outcome [2] | outcome [3] | Potency [18] | outcome [19] | Potency [4] | Potency [5] | outcome [16] | Potency [8] | Potency [9] | activity change, positive = activation [10] 2.93% | outcome [11] | Potency [12] | Potency [13] | Potency [14]

CCCOCC(C)OCC(C)O (centres undefined)
inactive: Potency [1] | outcome [2] | outcome [3] | outcome [19] | Potency [4] | Potency [5] | outcome [6] | Potency [15] | outcome [7] | outcome [16] | Potency [9] | activity change, positive = activation [10] 1.4% | outcome [11] | Potency [12] | Potency [13] | Potency [14]

O=C(O)Cc1cc(I)c(Oc2cc(I)c(O)c(I)c2)c(I)c1
inactive: Potency [1] | outcome [2] | outcome [3] | Potency [18] | outcome [19] | Potency [8] | outcome [11] | Potency [12] | Potency [13] | Potency [14]
active: Potency [15] 24.1 µM

N#CC1(O)CCCCC1
inactive: outcome [2] | outcome [3] | Potency [18] | outcome [19] | Potency [4] | Potency [5] | outcome [6] | Potency [15] | outcome [16] | Potency [8] | Potency [9] | activity change, positive = activation [10] 7.59% | outcome [11] | Potency [12] | Potency [13] | Potency [14]

Cn1ccc2cc3c(cc21)CCN3C(=O)Nc1cccnc1
active: Potency [20] 3.79 µM | Potency [18] 1.64 µM
inactive: viability change, negative = cytotoxic [2] -0.1% [at 19 µM] | activity change, negative = cytotoxicity [3] -15.3% [at 19 µM] | activity, negative = inhibition [17] 213% [at 19 µM] | viability change, negative = cytotoxic [19] -15.1% [at 19 µM] | activation [6] 14.6% [at 19 µM] | activity change, negative = cytotoxicity [15] -7.99% [at 15.8 µM] | activation [16] -0.619% [at 15.8 µM] | activity change, negative = cytotoxicity [8] 1.26% [at 31.6 µM] | activity change, negative = cytotoxicity [11] -2.41% [at 15.8 µM] | activity change, negative = cytotoxic [12] -7.77% [at 15.8 µM] | cytotoxicity [13] -3.51% [at 15.8 µM]

Cc1ccc(Nc2ccc(O)c3c2C(=O)c2ccccc2C3=O)cc1
inactive: Potency [1] | outcome [2] | outcome [3] | Potency [18] | outcome [19] | Potency [15] | outcome [7] | outcome [16] | Potency [8] | outcome [11] | Potency [12] | Potency [13]
